# Reference: the supplement of paper PMC10338343
# ± gives the standard deviation. Over roughly 8,200 sequences, “pre-steady-state target cleavage rate” has its median near 0.024; the highest 2% begin near 1.3. The full list was thinned out, with the highest values kept by preference.
# System: MIWI (PIWIL1) piRISC loaded with L1MC piRNA (30 nt)
# Assay: pre-steady-state target cleavage rate (min^-1); MIWI and MILI are mouse PIWI proteins and EfPiwi is from a freshwater sponge; tags in brackets are library labels; higher = faster piRNA-guided slicing of the target
# Details: guide: L1MC piRNA 5'p-UAACUAAAUACUAUGCAAGCUGUAGGUCCU
# Outline: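 The pre-steady-state cleavage rate was derived from a burst-and-steady-state fit of Cleave-'n-Seq data. For these assays, 1 nM active affinity-purified piRISC loaded with a single synthetic guide was mixed with […] a transcribed, DNA-blocked target RNA library in HEPES–potassium acetate buffer at 33 °C, with or without 500 nM GTSF1 partner protein, for 0–8 or 0–960 min. Sequencing counts of uncleaved targets were normalised to depth and to weakly complementary targets, and k3 was capped at 0.0001 min^-1 after three trials were pooled.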
# [1] = auxiliary factor: 500 nM mouse GTSF1
# [2] = auxiliary factor: none (no GTSF1)
# 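Further: 1 nM active piRISC with 0.1 nM target library at 33 °C single turnover.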
Sequence,pre-steady-state target cleavage rate [1],pre-steady-state target cleavage rate [2]
UGGACCUACAGCUUGCAUAGUAUUUAGUUU [g2:g29:cont:t1U],1.62 ± 0.082,0.0974 ± 0.02
UCCUGGUACACCUUGCAUAGUAAUUAGUUA,0.546 ± 0.1,0.00728 ± 0.0025
UCCUGCUACAGCUAGCAUAGUAUUUUCAAA,0.0744 ± 0.023,–
AGGACCUACAGCUUGCAUAGAAUUUUGUUA,0.501 ± 0.047,0.0183 ± 0.0047
AGGACCUACAGCUUGCAUAUUAUUUAGUUA,1.23 ± 0.074,0.0773 ± 0.017
UCCUGGAUGAGCUAGCAUAGUAUUUAGAAA,0.124 ± 0.029,–
AGGACCUACAGCUUGCAUACAUUUUAGUUA,0.0106 ± 0.0061,–
UCCUGGAUGUCGAACGUAUGUAUUUUAGUUA,< 0.0001,–
AGGACCUACAGCUUGCUUAGUAUUUAGAAA,0.486 ± 0.063,0.00737 ± 0.0028
UCCUGCAACAGCUUGCAAAGUAUUUAGUUA,1.32 ± 0.076,0.0463 ± 0.01
UGGAGCAACAGCUUGCAUAGUAUUUAGUUA,1.39 ± 0.044,0.0851 ± 0.016
UCCUGGAUGUGCUUGACAUAGUAUUUAGUUA,0.0551 ± 0.0082,–
UGGACCUACAGCUGGCAUAGUAUUUAGUUA,1.04 ± 0.044,0.0463 ± 0.011
UCCUGGAACAGCUUGCAUAGUUUUUAGUAA,0.191 ± 0.025,0.0332 ± 0.01
UGCACCUACAGCAUGCAUAGUAUUUAGUUA,0.998 ± 0.092,0.0271 ± 0.0047
UCCUGGAUGAGCUUGCAAAGUAUUUUGUUA,0.267 ± 0.029,0.0136 ± 0.0037
UCCAUCUACAGCUUGCAUAGUAUUUAGUUA,0.731 ± 0.031,0.0538 ± 0.0076
UCCUCGUACAGCUUGCAUAGUAUUUAGUAA,0.903 ± 0.048,0.0263 ± 0.0049
UCGACACUACAGCUUGCAUAGUAUUUAGUUA,0.961 ± 0.061,0.0557 ± 0.0088
UCCUGGAUGUCGAACCAUUGUAUAUAGUUA,< 0.0001,–
UCCUGGAUCAGCUUGCUAUAGUAUUUAGUUA,0.00584 ± 0.0043,–

Sequence,pre-steady-state target cleavage rate [1],pre-steady-state target cleavage rate [2]
UCCUGGAACAGCUUGCAUAGAUUUUAGUAA,0.0419 ± 0.015,–
AGGACCUACGAGCUUGCAUAGUAUUUAGUUA,0.726 ± 0.086,0.0555 ± 0.014
UCGUCGUACAGCUUGCAUAGUAUUUAGUUA,1.31 ± 0.067,0.0685 ± 0.012
UCCUGCUUCAGCUUGCAUAGUAUUUAGUUA,1.19 ± 0.051,0.0684 ± 0.012
AGGACGAUCAGCUUGCAUAGUAUUUAGUAA,1.02 ± 0.12,0.0692 ± 0.015
UCCUGCUACAGCUUGCGUAGUAUUUAGUUA,0.806 ± 0.044,0.0172 ± 0.0034
UGGACCUACUGCUUGGAUAGUAUUUAGUUA,1.65 ± 0.072,0.0542 ± 0.0088
AGGUCCAACAGCUUGCAUAGUAUUUAGUUA,1.5 ± 0.04,0.0907 ± 0.014
UCCUCCUACACGUUGCAUAGUAUUUAGUAA,0.507 ± 0.035,0.00568 ± 0.0015
UCGACUUACAGCUUGCAUAGUAUUUAGUUA,1.56 ± 0.045,0.0755 ± 0.013
AGGACCUAGCAGCUUGCAUAGUAUUUAGUUA,1.21 ± 0.073,0.0735 ± 0.015
UCGACCUACAGCUUGCUUAGUAUUUUCAAA,0.329 ± 0.048,–
AGGACCUACAGCUUGCAUAGUAUUUAGUUG [g2:g30:cont:t1G],0.455 ± 0.046,0.0773 ± 0.018
UCGACCUACAGCUUGUAUAGUAUUUAGUUA,1.7 ± 0.074,0.0725 ± 0.015
UCCUCACUACAGCUUGCAUAGUAUUUAGUUA,0.676 ± 0.03,0.0551 ± 0.0082
UCCACCUACAGCUUGCUUAGUAUUAAGUUA,0.31 ± 0.03,0.00763 ± 0.0016
UCCUCCUACAGCUUGCAUAGUAUUUAGUUA [g2:g26:cont:t1A],1.32 ± 0.052,0.0816 ± 0.015
UCCUGGAUCAGCUUGCAUAGUAUUAAGAUA,0.265 ± 0.05,0.00645 ± 0.0033
UCCUCCUACAGCUUAGCAUAGUAUUUAGUUA,1.31 ± 0.054,0.0108 ± 0.0023
UCCUGGAUCACCAUGCAUAGUAUUUAGUUA,0.0303 ± 0.0068,–
UCGACCUACAGCUACCAUAGUAUUUAGUAA,0.355 ± 0.037,–

Sequence,pre-steady-state target cleavage rate [1],pre-steady-state target cleavage rate [2]
UGGCCCUACAGCUUGCAUAGUAUUUAGUUA,1.39 ± 0.11,0.0833 ± 0.015
UCCUGCUUGUGCUUGCAUAGUAUUUACAAA,0.0637 ± 0.014,0.00366 ± 0.0024
UGGACCUACAGCUUGCAUAGUAUUUAGUAA,1.11 ± 0.064,0.0627 ± 0.014
UCCUGGAUGAGCUUGCAUAGUAUAUUGUUA,0.165 ± 0.021,0.0157 ± 0.004
UCGACCUACAGCAAGCAUAGUAUUUAGAAA,0.349 ± 0.041,–
UCCUGGAACAGCUUCCAUAGUAUUAAGUUA,0.0095 ± 0.0047,–
UGGACCUACUGCUUGCAUAGUAAUUAGUUA,0.866 ± 0.04,0.033 ± 0.0084
UCCUGCUACAGCUACCAUAGUAUUUAGUUA,0.337 ± 0.032,–
UCCUGGAUGUCCUUGCUAUGUAUUUAGUAA,0.00637 ± 0.0038,–
UGGACCAACAGCUUCCAUAGUAUUUAGUUA,0.0364 ± 0.0068,0.00383 ± 0.0016
UCGACCAAGAGCUUGCAUAGUAUUUAGUUA,0.954 ± 0.04,0.0547 ± 0.011
UGGACCUAGAGCUUGCAUAGUAUUUAGAAA,0.296 ± 0.034,0.0101 ± 0.0034
UCCUGGAACUGCUAGCAUAGUAUUUAGUUA,0.534 ± 0.037,0.00949 ± 0.0035
UGGACCUUCUGCUUGCAUAGUAUUUAGUUA,1.3 ± 0.066,0.0534 ± 0.0096
AGGACCAACUGCUUGCAUAGUAUUUAGUUA,1.22 ± 0.056,0.0799 ± 0.014
UCCUGCUACAGGUUGCAUAGUAUUUACAAA,0.117 ± 0.028,–
UCCUCGUACAGCUUGCUUAGUAUUUAGUUA,1.51 ± 0.069,0.0419 ± 0.0089
UCCUGGAACAGCUUCCAUAGUAUUUAGAAA,0.00998 ± 0.0048,–
UCGACCUACAGCUUGGAUAGUAUUUAGUAA,0.859 ± 0.043,0.0299 ± 0.0054
UCCACCUACAGCUUGCAUAGUAUUUAGUUA [g2:g27:cont:t1A],0.987 ± 0.051,0.0744 ± 0.015
UCGACCUACAGCUUGCAUAGAAUUUUCAAA,0.369 ± 0.059,–
